Source: PubChem BioAssay (Tox21)
Records with an inconclusive call do not appear. Activity calls are given as the source filed them. Unless noted, calls come from the whole dose curve; as a rule, active = well fitted curve in the direction sought with a large enough effect in the repeat runs; inconclusive = weak or mixed curves; inactive = no such curve, though single readings can be large; an effect the other way counts as inactive or inconclusive.

Columns and labels:
[1] = qHTS assay to identify aromatase inhibitors - cell viability counter screen (AID 743084);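 note: cells stimulated with testosterone during compound exposure; nearly all actives have a fitted effect of over 55% in size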
[2] = target: Aryl hydrocarbon receptor (Homo sapiens) (UniProt P35869); experiment: qHTS assay to identify small molecule that activate the aryl hydrocarbon receptor (AhR) signaling pathway (AID 743085);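 note: HG2L7.5c1 human HepG2 liver cells with stably integrated DRE-driven firefly reporter; series mostly up to about 70 µM; nearly all actives have a fitted effect of over 15% in size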
Chain of Aryl hydrocarbon receptor (Homo sapiens) (P35869 whole entry, looked up): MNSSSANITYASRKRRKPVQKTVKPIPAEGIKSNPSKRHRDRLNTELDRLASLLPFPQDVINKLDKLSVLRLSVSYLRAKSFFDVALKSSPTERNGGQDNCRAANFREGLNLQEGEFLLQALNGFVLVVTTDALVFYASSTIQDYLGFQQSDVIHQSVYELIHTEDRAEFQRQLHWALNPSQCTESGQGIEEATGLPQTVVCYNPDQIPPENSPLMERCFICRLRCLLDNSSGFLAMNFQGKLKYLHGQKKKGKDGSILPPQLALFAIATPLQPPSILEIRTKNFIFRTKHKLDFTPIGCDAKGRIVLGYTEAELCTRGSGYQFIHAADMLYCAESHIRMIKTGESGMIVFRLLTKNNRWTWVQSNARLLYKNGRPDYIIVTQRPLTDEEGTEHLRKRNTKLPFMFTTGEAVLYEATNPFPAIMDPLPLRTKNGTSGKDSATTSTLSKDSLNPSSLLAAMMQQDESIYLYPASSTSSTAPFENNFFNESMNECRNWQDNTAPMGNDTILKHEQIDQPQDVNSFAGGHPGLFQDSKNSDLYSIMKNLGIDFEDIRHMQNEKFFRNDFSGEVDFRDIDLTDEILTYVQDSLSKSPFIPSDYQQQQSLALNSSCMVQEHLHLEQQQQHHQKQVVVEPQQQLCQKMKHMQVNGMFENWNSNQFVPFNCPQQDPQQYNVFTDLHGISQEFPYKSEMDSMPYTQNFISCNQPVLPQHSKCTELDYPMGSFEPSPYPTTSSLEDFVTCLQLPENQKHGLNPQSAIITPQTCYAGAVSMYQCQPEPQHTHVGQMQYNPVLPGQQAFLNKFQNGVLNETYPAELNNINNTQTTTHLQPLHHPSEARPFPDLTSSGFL
Summary of the method: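 HepG2 cells (HG2L7.5c1) stably carrying a firefly luciferase reporter driven by 20 dioxin responsive elements were exposed to compound for 24 h at 37C after a 5 h settling period; luminescence rise (ONE-Glo) indicated activation.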

[3] = qHTS assay to identify small molecule that activate the aryl hydrocarbon receptor (AhR) signaling pathway - cell viability counter screen (AID 743086);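 note: HepG2 liver cells carrying the AhR DRE luciferase reporter; series mostly up to about 70 µM; nearly all actives have a fitted effect of over 45% in size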
Summary of the method: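 HepG2-AhR-luc (HG2L7.5c1) cells, 4000/well, treated 24 h at 37 C with compound; viability measured as CellTiter-Fluor fluorescence after 30 min in the same wells as the luciferase read.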

[4] = qHTS assay to identify small molecule antagonists of the peroxisome proliferator-activated receptor gamma (PPARg) signaling pathway - cell viability counter screen (AID 743194); note: nearly all actives have a fitted effect of over 55% in size
Summary of the method: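 Cytotoxicity counter screen in PPARg-bla HEK293H cells, same wells as reporter assay. Compounds plus 50 nM rosiglitazone (final) for 17 h at 37 C, then viability read by CellTiter-Glo luminescence.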

[5] = qHTS assay for small molecule agonists of the antioxidant response element (ARE) signaling pathway (AID 743202; active = well fitted activation curve with a large enough effect in the signal ratio in the repeat runs, not every such curve was filed as active; the % refers to the signal ratio)
Summary of the method: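 HepG2 ARE-bla reporter line, 2,000 cells/well; 5 h preincubation 37 C/5% CO2; compound (DMSO) 16 h 37 C; B/G FRET substrate 2 h RT; fluorescence intensity.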

[6] = qHTS assay for small molecule agonists of the antioxidant response element (ARE) signaling pathway - cell viability counter screen (AID 743203; calls by dose curve; note: nearly all actives have a fitted effect of over 55% in size)
Summary of the method: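 Viability counter screen: CellTiter-Glo luminescence, read after 30 min at room temperature, in ARE-bla HepG2 wells. Compound exposure lasted 16 h at 37C/5% CO2, following a 5 h pre-incubation of the cells after plating.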

[7] = qHTS assay for small molecule activators of the heat shock response signaling pathway - cell viability counter screen (AID 743209); note: nearly all actives have a fitted effect of over 50% in size
Summary of the method: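 Cytotoxicity counter screen run in the same wells as the heat-shock bla reporter assay: HeLa HSE-bla cells, 5 h compound exposure at 37 C, viability read by CellTiter-Glo luminescence.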

[8] = qHTS assay for small molecule activators of the heat shock response signaling pathway (AID 743210; active = well fitted activation curve with a large enough effect in the signal ratio in the repeat runs, with a control signal flat, not every such curve was filed as active; the % refers to the signal ratio;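 note: HeLa cells with beta-lactamase reporter driven by heat shock elements; series mostly up to about 63 µM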)
Summary of the method: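 Beta-lactamase reporter read-out: FRET substrate fluorescence after 2.5 h at RT, following 5 h compound treatment at 37 C of HeLa cells carrying HSE-driven bla reporter; quantitative HTS format.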

[9] = qHTS assay to identify small molecule agonists of the peroxisome proliferator-activated receptor delta (PPARd) signaling pathway - cell viability counter screen (AID 743211); note: nearly all actives have a fitted effect of over 55% in size
Summary of the method: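 PPARd-bla HEK293H cells (UAS-beta-lactamase reporter) were treated with compounds for 17 h at 37 C. Viability was then read in the same wells by CellTiter-Glo luminescence after 30 min at room temperature.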

[10] = target: Peroxisome proliferator-activated receptor delta (Homo sapiens) (UniProt Q03181); experiment: qHTS assay to identify small molecule agonists of the peroxisome proliferator-activated receptor delta (PPARd) signaling pathway (AID 743212; calls by dose curve)
Chain of Peroxisome proliferator-activated receptor delta (Homo sapiens) (Q03181 whole entry, looked up): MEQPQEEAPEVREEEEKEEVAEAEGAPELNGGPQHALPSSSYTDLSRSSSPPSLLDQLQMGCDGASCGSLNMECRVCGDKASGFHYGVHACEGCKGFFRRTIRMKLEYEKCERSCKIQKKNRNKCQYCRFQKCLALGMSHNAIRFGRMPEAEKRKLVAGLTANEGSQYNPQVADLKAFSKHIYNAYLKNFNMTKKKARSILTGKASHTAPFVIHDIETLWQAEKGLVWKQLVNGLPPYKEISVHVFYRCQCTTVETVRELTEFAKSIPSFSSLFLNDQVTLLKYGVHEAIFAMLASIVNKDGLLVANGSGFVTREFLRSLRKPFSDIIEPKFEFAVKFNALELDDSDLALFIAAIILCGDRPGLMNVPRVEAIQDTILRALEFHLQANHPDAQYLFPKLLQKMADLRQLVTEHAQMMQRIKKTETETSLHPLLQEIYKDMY
Summary of the method: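 Read-out: beta-lactamase FRET fluorescence after 2 h room-temperature incubation with LiveBLAzer B/G substrate. Cells were HEK293H carrying a UAS-bla reporter for PPARd, treated at 37 C with DMSO-dissolved compounds.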

[11] = qHTS assay to identify small molecule antagonists of the peroxisome proliferator-activated receptor delta (PPARd) signaling pathway - cell viability counter screen (AID 743213); note: nearly all actives have a fitted effect of over 50% in size
Summary of the method: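 Same-well viability: cells pre-incubated 5 h, dosed with compound plus 300 nM L165041, kept 17 h at 37 C, FRET substrate 2 h RT, then CellTiter-Glo 30 min RT and luminescence.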

[12] = target: Peroxisome proliferator-activated receptor delta (Homo sapiens) (UniProt Q03181); experiment: qHTS assay to identify small molecule antagonists of the peroxisome proliferator-activated receptor delta (PPARd) signaling pathway (AID 743215; active = well fitted inhibition curve with a large enough effect in the signal ratio in the repeat runs, not every such curve was filed as active; the % refers to the signal ratio;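 note: cells stimulated with agonist L165041 at 300 nM final during compound exposure; series mostly up to about 62 µM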)
Summary of the method: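 Agonist L165041 (300 nM final) added with compound to PPARd-bla HEK293H UAS-bla reporter cells; 17 h incubation at 37 C. Read-out: LiveBLAzer FRET substrate, 2 h at room temperature, fluorescence intensity.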

[13] = target: Bile acid receptor (Homo sapiens) (UniProt Q96RI1); experiment: qHTS assay to identify small molecule antagonists of the farnesoid-X-receptor (FXR) signaling pathway (AID 743217; active = well fitted inhibition curve with a large enough effect in the signal ratio in the repeat runs, not every such curve was filed as active; the % refers to the signal ratio)
Chain of Bile acid receptor (Homo sapiens) (Q96RI1 whole entry, looked up): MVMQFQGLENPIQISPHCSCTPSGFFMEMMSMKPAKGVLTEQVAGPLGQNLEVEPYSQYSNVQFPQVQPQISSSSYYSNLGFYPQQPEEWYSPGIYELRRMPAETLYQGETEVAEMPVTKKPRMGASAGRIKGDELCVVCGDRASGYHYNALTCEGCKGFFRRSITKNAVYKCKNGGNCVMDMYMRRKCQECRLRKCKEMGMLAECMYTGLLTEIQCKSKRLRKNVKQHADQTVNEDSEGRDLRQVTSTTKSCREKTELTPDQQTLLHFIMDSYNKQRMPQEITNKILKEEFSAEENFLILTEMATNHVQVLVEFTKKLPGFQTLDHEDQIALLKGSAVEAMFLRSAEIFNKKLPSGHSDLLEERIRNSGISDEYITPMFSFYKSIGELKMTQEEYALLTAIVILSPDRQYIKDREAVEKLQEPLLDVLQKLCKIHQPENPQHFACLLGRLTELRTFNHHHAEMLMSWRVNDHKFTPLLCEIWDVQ
Summary of the method: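 Antagonist mode: chenodeoxycholic acid at 50 uM final stimulates a UAS-driven beta-lactamase reporter in HEK 293T FXR-bla cells during 16 h, 37C compound exposure. Read-out is FRET substrate fluorescence after 2 h at room temperature.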

[14] = qHTS assay to identify small molecule agonists of the farnesoid-X-receptor (FXR) signaling pathway - cell viability counter screen (AID 743218); note: nearly all actives have a fitted effect of over 45% in size
Summary of the method: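 Viability counter screen in the same wells: CellTiter-Glo luminescence, 30 min room-temperature incubation, measured after the beta-lactamase read. Cells were GeneBLAzer FXR-UAS-bla HEK 293T, compound-treated 16 h at 37C.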

[15] = target: Bile acid receptor (Homo sapiens) (UniProt Q96RI1); experiment: qHTS assay to identify small molecule agonists of the farnesoid-X-receptor (FXR) signaling pathway (AID 743220; active = well fitted activation curve with a large enough effect in the signal ratio in the repeat runs, not every such curve was filed as active; the % refers to the signal ratio)
Summary of the method: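 FXR-UAS-bla HEK 293T cells carrying a UAS-driven beta-lactamase reporter were plated for 5 h at 37C/5% CO2, then exposed to DMSO-dissolved Tox21 10K compounds for 16 h at 37C. A LiveBLAzer B/G FRET substrate was loaded for 2 h at room temperature before fluorescence reading.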

[16] = qHTS assay to identify small molecule antagonists of the farnesoid-X-receptor (FXR) signaling pathway - cell viability counter screen (AID 743221; active = well fitted cell-killing curve with a large enough effect in the repeat runs, not every such curve was filed as active; note: nearly all actives have a fitted effect of over 50% in size)
Summary of the method: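 FXR-UAS-bla HEK 293T cells were treated with test compounds plus chenodeoxycholic acid (50 uM final) for 16 h at 37 C. Cell viability in the same wells was then read as CellTiter-Glo luminescence after 30 min at room temperature.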

[17] = target: Vitamin D3 receptor (Homo sapiens) (UniProt P11473); experiment: qHTS assay to identify small molecule agonists of the vitamin D receptor (VDR) signaling pathway (AID 743222; calls by dose curve)
Chain of Vitamin D3 receptor (Homo sapiens) (P11473 whole entry, looked up): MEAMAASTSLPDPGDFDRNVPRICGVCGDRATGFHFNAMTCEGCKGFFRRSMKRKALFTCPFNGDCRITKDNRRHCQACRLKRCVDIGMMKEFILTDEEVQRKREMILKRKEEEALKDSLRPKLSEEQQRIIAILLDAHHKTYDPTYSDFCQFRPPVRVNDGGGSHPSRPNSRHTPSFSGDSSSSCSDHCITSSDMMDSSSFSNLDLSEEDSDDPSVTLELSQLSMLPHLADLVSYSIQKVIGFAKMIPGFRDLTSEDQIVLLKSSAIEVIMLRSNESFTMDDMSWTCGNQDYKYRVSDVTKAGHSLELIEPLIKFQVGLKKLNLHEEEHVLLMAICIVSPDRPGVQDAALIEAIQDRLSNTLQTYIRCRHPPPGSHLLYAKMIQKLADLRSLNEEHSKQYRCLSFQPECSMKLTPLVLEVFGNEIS
Summary of the method: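 Agonist mode, beta-lactamase reporter: fluorescence from LiveBLAzer B/G FRET substrate (2 h, room temperature) read after 16 h compound treatment at 37 C of VDR-bla cells, which were pre-incubated 4 h after seeding.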

[18] = target: Vitamin D3 receptor (Homo sapiens) (UniProt P11473); experiment: qHTS assay to identify small molecule antagonists of the vitamin D receptor (VDR) signaling pathway (AID 743223; active = well fitted inhibition curve with a large enough effect in the signal ratio in the repeat runs, not every such curve was filed as active; the % refers to the signal ratio)
Summary of the method: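 VDR-bla cells were plated, incubated 4 h at 37C, then given compound and 1alpha,25-dihydroxyvitamin D3 (3 nM final). After 16 h at 37C, LiveBLAzer B/G FRET substrate was added for 2 h at room temperature and fluorescence read.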

Measured: Potency

Cc1c(N(C)C)c(=O)n(-c2ccccc2)n1C
inactive: all assays above

CCCCC/C(C=O)=C\c1ccccc1
not listed: [14] | [17] | [18]
inactive: all other assays above

C[C@]12C[C@H](O)[C@H]3[C@@H](CCC4=CC(=O)CC[C@@]43C)[C@@H]1CC[C@@H]2C(=O)CO
not listed: [17] | [18]
inactive: all other assays above

CC1=C(/C=C/C(C)=C/C=C/C(C)=C/C(=O)O)C(C)(C)CCC1
not listed: [5] | [7] | [8] | [10] | [13] | [14] | [15]
inactive: all other assays above

COc1cc(C=O)ccc1O
not listed: [8] | [14]
inactive: all other assays above

C/C=C/c1ccc(O)c(OC)c1
not listed: [5] | [12] | [13] | [15] | [17] | [18]
inactive: all other assays above

NC(=O)OCC(COC(N)=O)c1ccccc1
not listed: [5] | [13] | [14] | [15] | [17] | [18]
inactive: all other assays above

O=C1OC(c2ccc(O)cc2)(c2ccc(O)cc2)c2ccccc21
not listed: [2] | [5] | [10] | [12] | [13] | [15]
inactive: all other assays above
